In PubChem BioAssay one finds z-score data, which are given here for 35 compounds.

A short description of this test: blood-stage malaria parasite viability loss – strain 3D7, DAPI fluorescence, 100 nL, primary screen (AID 1184).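 Also: parasites grown inside human red blood cells in medium with human serum.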 As to conditions: P. falciparum 3D7 growth, 3 d, higher = more signal.
Compound `CCCCC(=C=CC[C@@H](O)c1ccccc1OCCO)C[C@@H](O)c1ccccn1` showed a z-score of -1.48.
Consider `[N-]=[N+]=Nc1ccccc1C[C@]1(C(=O)N2CCCCC2)N=C(c2ccc(OCCCO)cc2)O[C@H]1c1ccccc1`, for which the z-score was -2.34.
Regarding `C=C1C(=O)C=C2CN(C(=O)c3ccccc3)[C@@](Cc3ccc(F)cc3)(C(=O)OC)[C@@H]12`, the z-score is -1.59.
`COC(=O)C(CC#Cc1ccc2c(c1)[C@]1(C(=O)N2)[C@H](c2ccc(OCCO)cc2)N2[C@H](c3ccccc3)[C@H](c3ccccc3)OC(=O)[C@H]2[C@@H]1C(N)=O)C(=O)OC` showed a z-score of -0.983.
Next, `C=CCNC(=O)[C@H]1[C@@H]2C(=O)O[C@@H](c3ccccc3)[C@@H](c3ccccc3)N2[C@@H](c2ccc(O)cc2)[C@]12C(=O)N(C(=O)OCCOC)c1ccc(C#Cc3ccc(OC)cc3)cc12`: -0.812; `C=C(C)C1CN([C@H](CO)c2ccccc2)C(=O)/C1=C\c1ccccc1` (stereo not given in full): -1.9.
Next, `COC(=O)C(CC#Cc1ccc2c(c1)[C@]1(C(=O)N2)[C@H](C(N)=O)[C@H]2C(=O)O[C@H](c3ccccc3)[C@H](c3ccccc3)N2[C@@H]1c1ccccc1OCCO)C(=O)OC`: -2.08; `C=CC[C@H](OC(=O)Nc1ccc(SC)cc1)c1ccc(O)c(F)c1`: -0.249; `CN1C2C=C(c3ccc(CO)cc3)C(C3C(=O)N(C(N)=O)C(=O)C32)C1C1CC1` (stereo not given): -0.854.
Next, `CCCCN1CC=CC23O[C@@H]4/C=C\CCCOC(=O)C4[C@H]2C(=O)N(CCCCCCO)[C@@H]3C1=O` (stereo not given in full): -0.165; `CN(C)C(=O)[C@]1(CCS(=O)(=O)c2ccccc2)N=C(c2ccc(OCCCO)cc2)O[C@@H]1c1ccccc1CN=[N+]=[N-]`: -2.13; `CC(C)(C)OC(=O)CC[C@@]1(C(=O)N2CCOCC2)N=C(c2ccc(OCCCO)cc2)O[C@@H]1c1ccccc1CN=[N+]=[N-]`: -2.12.
Turning to `COc1ccc(CCNC(=O)[C@@H]2c3ccccc3C(=O)N(C(C)C)[C@H]2c2ccc(CO)cc2)cc1`, the z-score is 1.13.
Next, `COC(=O)C(CC#Cc1ccc2c(c1)[C@]1(C(=O)N2)[C@H](C(=O)N2CCCCCCC2)[C@H]2C(=O)O[C@H](c3ccccc3)[C@H](c3ccccc3)N2[C@@H]1c1ccc(OCCO)cc1)C(=O)OC`: -2.14; `O=C1N(Cc2ccccc2)Cc2ccccc2C[C@@]12COC(c1ccc(OCCCO)cc1)=N2`: -2.08.
Next, `COc1cccc(C)c1NC(=O)O[C@H]1[C@H](OC(=O)Nc2ccccc2)[C@@H](OC(=O)Nc2ccccc2)[C@@H](OC)O[C@@H]1CO`: -2.57.
Next, `COc1ccc(NN2C(C(O)c3ccc(F)cc3)C=CC3C(=O)N(C4CCCCC4)C(=O)C32)cc1` (stereo not given): -0.517.
Take `COCCOC(=O)N1C(=O)[C@@]2(c3cc(C#CCCO)ccc31)[C@H](c1ccc(O)cc1)N1[C@H](c3ccccc3)[C@H](c3ccccc3)OC(=O)[C@H]1[C@@H]2C(=O)NC[C@H](O)c1ccccc1`: the z-score was found to be 0.0019.
The compound `CC(C)N1CC=CC23O[C@@H]4/C=C\CCCOC(=O)C4[C@H]2C(=O)N(C(C)CO)[C@@H]3C1=O` (stereo not given in full) registered a z-score of 0.261.
Consider `O=C/C=C/c1ccc(-c2ccccc2)cc1`, for which the z-score was 0.886.
Next, `C=CCC(OC(C)=O)[C@@H]1[C@@H](N(Cc2ccc(-c3ccccc3)cc2)C(=O)Cc2ccc(OC)cc2)c2cc(OCCCO)ccc2N1C(=O)Cc1ccc(OC)cc1` (stereo not given in full): -1.97; `COc1ccc([Si](C)(C)[C@@H]2[C@@H](CC(=O)N(CCO)Cc3ccccc3)O[C@]3(C(=O)N(Cc4cccc(I)c4)c4ccccc43)[C@H]2C)cc1`: -2.86.
Next, `CCCCCN1CC=CC23O[C@@H]4/C=C\CCCOC(=O)C4[C@H]2C(=O)N(CCO)[C@@H]3C1=O` (stereo not given in full): -1.31; `COc1ccc([Si](C)(C)[C@H]2[C@H](CC(=O)N3CCC[C@H]3CO)O[C@@]3(C(=O)N(C)c4c(Br)cc(C)cc43)[C@@H]2C)cc1`: -1.56.
Next, `Cc1ccc(S[C@]2(C(=O)NC(C)C)CC(=O)N(Cc3ccccc3)[C@@H]2c2ccc(CO)cc2)cc1`: 0.14; `O=C1C2C=CC(C(O)C3CCCCC3)N(Nc3ccccc3F)C2C(=O)N1c1ccccc1` (stereo not given): -0.193; `CO[C@H]1O[C@H](CO)[C@@H](OC(=O)CCc2ccccc2)[C@@H]2OC(=O)[C@@H](Cc3ccc4ccccc4c3)C/C=C/C[C@H](Cc3ccc4ccccc4c3)C(=O)O[C@@H]12`: -2.13.
`C[C@H]1C2[C@H](Cc3ccccc3)NC(=O)[C@]23C(=O)N[C@@H](Cc2ccccc2)C(=O)N2CCC[C@H]2C(=O)NC/C=C/CC/C=C/C3[C@@H]2O[C@]12C` (stereo not given in full) had a z-score of -2.99.
In turn, `COC(=O)C(CC#Cc1ccc2c(c1)[C@]1(C(=O)N2)[C@H](C(=O)N2CCN(c3ncccn3)CC2)[C@H]2C(=O)O[C@H](c3ccccc3)[C@H](c3ccccc3)N2[C@@H]1c1ccc(O)cc1)C(=O)OC` came in with a z-score of -2.28.
Next, `CO[C@H]1O[C@H](CO)[C@@H](OC(=O)Nc2cccc(F)c2)[C@H](OC(=O)c2cc3ccccc3[nH]2)[C@H]1OC(=O)c1cc2ccccc2[nH]1`: -0.194.
Compound `COC(=O)C1=CC(c2ccc(CO)cc2)=CC(C2CC2)N(Cc2cc3c(cc2Br)OCO3)C=C1C(=O)OC` (stereo not given) came in with a z-score of -2.29.
`C=CCOC(=O)[C@@H]1[C@H]2C(=O)O[C@H](c3ccccc3)[C@H](c3ccccc3)N2[C@H](c2ccc(OCCOC(=O)[C@H]3C[C@H]4C(=O)N[C@@H](CCCCN(C)C)C(=O)N4[C@H]3c3cccc(OCCO)c3)cc2)[C@@]12C(=O)Nc1ccccc12`: the z-score was -0.405.
`C=C[C@@H](CO)NS(=O)(=O)c1ccc(Br)cc1`: the z-score is -0.345.
`COC(=O)[C@@]1(Cc2ccc(F)cc2)[C@H]2c3cc(C(=O)N4CCCC4)n(CCSCCO)c3C[C@H]2CN1C(=O)c1ccccc1`: the z-score is -1.41.
Next, `O=C1C2C=CC(C(O)C3CC=CCC3)N(Nc3ccc([N+](=O)[O-])cc3)C2C(=O)N1c1ccccc1` (stereo not given): -0.627.
